Bioassay records from PubChem BioAssay.
IL-1B inflam inh – inflammasome signaling inhibition, IL-1 beta readout; THP-1 LPS/ATP IL-1B secretion, AlphaLISA, 16 h; active compounds read low; activity change, % at 57.5 µM; 360,000 compounds, 4.7% hits; AID 743279; in the data active means activity change below about -50%; inconclusive means mostly about -30% to -49%; further: on the % scale 0 is the no-effect control and ±100 the full control effect
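THP-1 cells pretreated 1 hr with compounds (up to 57.5 uM final), then stimulated with LPS (250 ng/mL final) plus ATP (1.25 mM final); secreted IL-1B measured by AlphaLISA after 16 hr, decreased signal indicating inhibition.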
TDP1 cell noCPT – qHTS for Inhibitors of human tyrosyl-DNA phosphodiesterase 1 (TDP1): qHTS in cells in absence of CPT; DT40 Tdp1-/- hTDP1 cells, no CPT, ATP luminescence, 48 h; Potency, µM (top dose mostly 46.2 µM), for inactives: top-dose activity change, negative = growth inhibition, actives largely listed as inhibitors; 420,000 compounds, 15% hits; AID 686978, 2013; further: potency means the concentration at half of the fitted maximal effect; on the % scale 0 is the no-effect control and ±100 the full control effect; nearly all actives have a fitted effect of over 55% in size
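A cellular qHTS used chicken DT40 cells lacking endogenous Tdp1 but carrying stably transfected human TDP1. Compounds were applied without camptothecin, and cell growth kinetics were judged by ATP-dependent luminescence after ≥48 hr.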
DT40 TDP1 CPT – DT40-hTDP1 cell growth loss with CPT. chicken DT40 Tdp1-/-;hTDP1 cells + 20 nM CPT, ATP luminescence, 48 h. Potency, µM (top dose mostly 46.2 µM), inactives show at the top dose activity change, negative = growth inhibition, hits mostly inhibitors. 420,000 compounds, 12% hits. AID 686979; further: potency means the concentration at half of the fitted maximal effect; on the % scale 0 is the no-effect control and ±100 the full control effect; nearly all actives have a fitted effect of over 55% in size
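Chicken DT40 Tdp1-/- cells complemented with human TDP1, 400 cells/well, exposed to compounds plus 20 nM camptothecin for at least 48 h at 37 C; viability read as ATP content by CellTiter-Glo luminescence.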
HepG2 tox – counter-screen for TGF-b inhibitors: cytotoxicity in HepG2 cells. HepG2 CAGA-GFP viability, ATP luminescence, 18 h. Potency, µM (highest dose often 46.1 µM), for the others: at the top dose activity change, negative = cytotoxicity, hits mostly cytotoxic. 410,000 compounds, 0.76% hits. AID 588856; further: potency means the concentration at half of the fitted maximal effect
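CellTiter-Glo luminescence gave cytotoxicity after 18 hours at 37 degrees C. The cells were HepG2 CAGA-GFP in 1% FBS DMEM, stimulated with 500 pg/mL TGF-beta after compound addition. %Activity was normalised to no-cell wells (complete cell-killing) and DMSO (no toxicity), and curves were fitted and classified.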
TGFb SMAD3 inh – inhibitors of TGF-b signaling; HepG2 CAGA-GFP TGF-b/SMAD3 reporter, GFP fluorescence, 18 h; TGF-beta stimulated, 500 pg/mL final; Potency, µM (doses to about 46.1 µM), without a hit: at the top dose activity, negative = inhibition, actives largely listed as inhibitors; 410,000 compounds, 1.2% hits; AID 588855; further: potency means the concentration at half of the fitted maximal effect; on the % scale 0 is the no-effect control and ±100 the full control effect; nearly all actives have a fitted effect of over 65% in size
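TGF-beta reporter screen: HEPG2 CAGA-GFP, 1% FBS, 500 pg/mL TGF-beta final, 18 h; per-cell GFP summed per well; curves fitted and categorized by class.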
TDP1 block – blocks human tyrosyl-DNA phosphodiesterase 1 | AID 485290 | 350,000 compounds, 0.28% hits | Potency, µM (top dose mostly 130 µM), without a hit: at the top dose activity change, negative = inhibition, hits mostly inhibitors | recombinant TDP1, AlphaScreen DNA substrate cleavage; further: potency means the concentration at half of the fitted maximal effect; on the % scale 0 is the no-effect control and ±100 the full control effect; nearly all actives have a fitted effect of over 40% in size
Target sequence (Q9NUW8 whole entry, looked up): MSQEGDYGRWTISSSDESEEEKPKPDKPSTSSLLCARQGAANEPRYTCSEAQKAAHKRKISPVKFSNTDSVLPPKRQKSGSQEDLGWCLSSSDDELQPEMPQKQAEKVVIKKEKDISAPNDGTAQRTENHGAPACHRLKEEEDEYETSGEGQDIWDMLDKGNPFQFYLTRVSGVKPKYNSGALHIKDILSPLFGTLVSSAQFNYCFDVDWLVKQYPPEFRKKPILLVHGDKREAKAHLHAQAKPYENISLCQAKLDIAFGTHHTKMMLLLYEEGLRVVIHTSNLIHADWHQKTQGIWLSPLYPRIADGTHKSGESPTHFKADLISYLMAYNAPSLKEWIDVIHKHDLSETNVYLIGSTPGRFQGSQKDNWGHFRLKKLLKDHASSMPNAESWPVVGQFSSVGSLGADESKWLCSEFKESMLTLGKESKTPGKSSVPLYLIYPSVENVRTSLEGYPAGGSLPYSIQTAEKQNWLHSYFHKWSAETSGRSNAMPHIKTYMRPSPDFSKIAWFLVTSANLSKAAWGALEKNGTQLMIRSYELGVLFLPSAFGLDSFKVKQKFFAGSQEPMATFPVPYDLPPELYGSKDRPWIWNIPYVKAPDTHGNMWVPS
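Tdp1 1 nM final; 15 min RT w/ cpd; substrate 15 nM, 5 min; beads 10 ug/ml, 10 min; AlphaScreen read. Neg ctrl: no enzyme.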
The depositor's hits bear a star; ? = inconclusive; · = no result shown; [ ] = another dose, or the depositor's remark. Rows were chosen to be rich in hits. Some 19% of all compounds tested hit in one or more screens of this group. Unless noted, the call rests on the fitted dose curve; in most records, active means well fitted curve in the direction sought with a large enough effect; inconclusive means small, poorly fitted or top-dose-only effect, or another doubt; inactive means no such curve, though single readings can be large; an effect the other way counts as inactive or inconclusive.

SMILES	IL-1B inflam inh	TDP1 cell noCPT	DT40 TDP1 CPT	HepG2 tox	TGFb SMAD3 inh	TDP1 block
COc1ccc2[nH]cc(C(=O)CCl)c2c1	-96*	4.1µM*	3.3µM*	-107%	?	-1%
COc1ccc(N(CC(=O)N2CCc3ccccc3C2)S(=O)(=O)c2ccc(C)cc2)cc1Cl	·	16µM*	?	-2%	2%	·
CC[C@@H]1CCCCc2ccccc2[C@H](C(=O)C[C@@H](O)CC(C)=O)OC1=O	9	-2%	21µM*	-6%	-2%	1%
COc1ccc(S(=O)(=O)N2CCOC2CNC(=O)C(=O)NCCc2ccc(OC)c(OC)c2)cc1C (centres undefined)	0	16µM*	?	15%	8%	3%
O=C(CN1C(=O)S/C(=C\c2ccc(Cl)cc2)C1=O)NC1C=CS(=O)(=O)C1 (centres undefined)	-69*	?	5.2µM*	-1%	11%	-5%
Cc1ccc(-c2nn3c(C)nnc3s2)cc1NCc1c(F)cccc1Cl	-21	18µM*	18µM*	-10%	31%	0%
CC(=O)N1CCN(S(=O)(=O)c2ccc3c(c2)CC(=O)N3)CC1	1	11%	-1%	-14%	4%	-3%
CC(=O)c1ccc(NC(=O)Nc2cccc(Cl)c2)cc1	-96*	?	21µM*	-48%	-26%	4%
Cc1ccc(C(=O)N/C(=C/c2ccc(-c3ccc([N+](=O)[O-])cc3)o2)C(=O)NCCCN(C)C)cc1	·	21µM*	21µM*	-183%	?	·
Cc1ccc(S(=O)(=O)c2nc(-c3ccco3)oc2SC(C)c2ccccc2)cc1 (centres undefined)	·	?	?	3%	-3%	-9%
COc1ccc(OC)c(NC(=O)c2c(NCc3cccs3)sc3c2CCCCC3)c1	·	?	23µM*	0%	-26%	9%
CCOCCCNC(=O)c1ccc2c(=O)n(CCc3ccc(OC)c(OC)c3)c(=O)[nH]c2c1	·	4.1µM*	6.5µM*	4%	7%	-1%
Cc1cccc(NC(=O)C(C)Sc2ncnc3sccc23)c1 (centres undefined)	-2	15µM*	18µM*	-29%	-9%	·
CCCSCCCNC(=O)c1ccc(Cn2c(=O)c3cccn3c3cccnc32)cc1	·	-24%	2%	-7%	-10%	3%
Cc1nc2c(OCc3ccc(Cl)cc3Cl)cccn2c1N(C)Cc1cccs1	?	?	?	11µM*	?	·
COc1ccc(NC(=O)Nc2cccc3ccccc23)c(OC)c1	9	4%	?	-1%	-2%	1%
N#C/C(=C\c1ccc(O)c(O)c1)C(=O)NCCc1ccccc1	34	?	?	-21%	4%	16%[56.1 µM]
COc1ccc(Cl)cc1NC(=O)CCN1C(=O)c2ccccc2Sc2ncccc21	·	?	?	4%	-25%	5%
Cc1nnc2ccc(N3CCN(c4cccc(C(F)(F)F)c4)CC3)nn12	45	16µM*	26µM*	-22%	-3%	0%
CCOc1cc2c(c3c1C(c1ccccc1)N(S(=O)(=O)c1ccc(C)cc1)C3)C(=O)C=CC2=O (centres undefined)	-118*	0.58µM*	0.52µM*	8.9µM*	?	·
CCCNC(=O)C1(C)CCCN(C(=O)c2ccccc2OC)C1 (centres undefined)	2	28%	7%	-1%	-7%	·
Cc1cccc(/C(N)=N/OC(=O)c2ccoc2C)c1	-1	?	0.65µM*	6%	1%	·
O=C1[C@@H]2CSC(c3ccc(F)cc3)N2C(=O)N1c1ccc(Cl)cc1 (some centres undefined)	·	-2%	3%	-16%	?	-1%
CCc1nc2c(OCc3cccc(OC)c3)cccn2c1N(C)C(=O)c1ccc(OC)cc1	-30	16µM*	?	-12%	8%	·
Oc1ccc(Br)cc1-c1nc2cnccn2c1NC1CCCCC1	-70*	-25%	-19%	-26%	?	7%
SMILES	IL-1B inflam inh	TDP1 cell noCPT	DT40 TDP1 CPT	HepG2 tox	TGFb SMAD3 inh	TDP1 block
Cc1cc(C(=O)COC(=O)Cc2ccc(Br)cc2)c(C)n1C	2	11%	1%	1%	5%	9%
CC(NC(=O)C(=O)c1cn(CC(=O)N2CCOCC2)c2ccccc12)c1ccccc1 (centres undefined)	16	25%	-12%	-3%	0%	3%
CCN1/C(=C/c2ccc3cc(C)ccc3[n+]2C)Sc2ccc3sccc3c21	-13	0.58µM*	0.41µM*	-29%	-21%	0%
COC(=O)c1ccc2c(=O)n3nc(Nc4cc(OC)ccc4OC)sc3nc2c1	·	-17%	?	6%	18%	0%
COc1cccc(NC(=O)c2cc(CN3CCOCC3)on2)c1	·	10%	17%	-5%	-3%	-3%
Cc1cccc(C)c1NC(=O)C1CCCN1S(=O)(=O)c1ccccc1 (centres undefined)	8	?	-26%	-6%	4%	7%
COc1ccc(OCC(=O)Nc2ccc(Cl)c(-c3nc4ncccc4o3)c2)cc1	·	-23%	-25%	0%	-3%	5%
O=C(c1cc2nc(-c3ccco3)cc(C(F)(F)F)n2n1)N1CCN(c2ccccn2)CC1	-11	13µM*	26µM*	-11%	-17%	4%
